This is a sample that favours compounds with a hit; in the whole collection about 10% have one here.
GPT2 inh: blocks human glutamate pyruvate transaminase 2; AID 1671188; Recombinant GPT2, coupled pyruvate oxidase/HRP Amplex Red fluorescence; Potency, µM (highest dose often 57.7 µM), most hits filed as inhibitors; 100,000 tested, 0.25% active; Q8TD30; also: nearly all actives have a fitted effect of over 60% in size
Target sequence (Q8TD30 whole entry, looked up): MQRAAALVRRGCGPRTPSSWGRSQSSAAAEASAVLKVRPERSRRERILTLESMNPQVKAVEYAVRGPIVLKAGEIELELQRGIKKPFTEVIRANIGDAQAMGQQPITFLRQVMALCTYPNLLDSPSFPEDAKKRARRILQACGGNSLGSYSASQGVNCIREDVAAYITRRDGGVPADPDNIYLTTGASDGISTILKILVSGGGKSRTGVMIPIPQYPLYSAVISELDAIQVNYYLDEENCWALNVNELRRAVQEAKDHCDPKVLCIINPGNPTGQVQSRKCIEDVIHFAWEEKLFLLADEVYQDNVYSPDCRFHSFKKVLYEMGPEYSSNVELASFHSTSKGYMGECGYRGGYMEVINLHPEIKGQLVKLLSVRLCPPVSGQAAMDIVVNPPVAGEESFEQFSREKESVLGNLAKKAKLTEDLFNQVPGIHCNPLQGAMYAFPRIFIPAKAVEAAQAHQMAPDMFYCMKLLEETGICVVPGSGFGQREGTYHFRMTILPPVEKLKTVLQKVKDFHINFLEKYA
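Recombinant GPT2 (10ng/uL) with 250uM a-KG and 2mM L-alanine, 30 min at room temperature, in HEPES pH 7.5 buffer. Pyruvate detected by pyruvate oxidase/HRP/Amplex Red fluorescence after 30 min in the dark; AOA (50uM) as positive control.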
hNpr1 antagonist: blocks ANP-stimulated signaling of human Npr1 receptor; HEK293 hNpr1 GloSensor cGMP, ANP-stimulated luminescence; P16066; Potency, µM (titrated, usually from 46.3 µM), hits mostly inhibitors; 76,000 tested, 1.6% active; AID 1347048; calls by dose curve; also: nearly all actives have a fitted effect of over 60% in size
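HEK293 cells stably expressing human Npr1 and cGMP GloSensor pGS-40F, loaded 2 h with 2% GloSensor reagent, given compound 30 min at room temperature. Luminescence read before and 20 min after 0.1 nM hNppA.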
HEK293 tox: kills HEK 293 cells; Potency, µM (top dose mostly 115 µM), most hits filed as inhibitors; 94,000 tested, 6.6% active; HEK 293 viability, ATP luminescence (CellTiter-Glo), 48-72 h; AID 1345083; also: nearly all actives have a fitted effect of over 60% in size
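HEK 293 seeded at 250 cells/well receive compound via pintool. After 48 or 72 hr at 37 degree Celsius, 5% CO2 and 95% humidity, CellTiter-Glo is dispensed and luminescence read following 10 min at room temperature.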
3T3 cytotox: kills NIH 3T3 cells. NIH 3T3 viability, CellTiter-Glo ATP luminescence, 48-72 h. Potency, µM (series often up to 96.7 µM), most hits filed as inhibitors. 94,000 tested, 4.3% active. AID 1345082; also: nearly all actives have a fitted effect of over 55% in size
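Luminescent ATP readout (CellTiter-Glo, 10 min RT) after 48 or 72 hr compound exposure of NIH 3T3 cells seeded at 400 cells/well in 1536-well format; quantitative HTS.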
FLuc inh: Photinus pyralis luciferase inhibition | P08659 | purified P. pyralis luciferase, luminescence, biochemical | Potency, µM (top dose mostly 115 µM), most hits filed as inhibitors | 76,000 tested, 2.5% active | AID 1347043; also: nearly all actives have a fitted effect of over 65% in size
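Purified 10nM P. pyralis luciferase with 10uM D-luciferin and 10uM ATP in 50mM Tris acetate pH 7.5, 10mM Mg acetate, 0.01% Tween-20, 0.05% BSA. qHTS titration; luminescence read by CCD imager.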
Each line names hits and unclear results; the compound was inactive in the other large screens; ! = not confirmed by another sample. Unless noted, calls follow the shape of the dose curve; as a rule, active = well fitted curve in the direction sought with a large enough effect; inconclusive = small, poorly fitted or top-dose-only effect, or another doubt; inactive = no such curve, though single readings can be large; an effect the other way counts as inactive or inconclusive.

COc1cccc(NC(=O)CC2CCCCN(C)C2=O)c1 (stereo not given)	none
COc1cc2c(cc1OC)C(C[C@H]1CN(C(=O)c3cccn3C)CC[C@H]1CC(=O)O)=NCC2	none
O=C(NCc1ccccc1)c1noc(-c2ccc3c(c2)OCO3)n1	HEK293 tox inconclusive, 3T3 cytotox inconclusive, FLuc inh 40µM
COc1ccc(-c2ccnc3nc(Cc4ccc(F)cc4)nn23)c(F)c1	HEK293 tox 25.1µM, 3T3 cytotox inconclusive
Cn1cc(-c2cnc(Nc3ccncc3)c3c2CCO3)cn1	HEK293 tox inconclusive, 3T3 cytotox 89µM
O=C(NCCc1ccccc1)C1CCCN(c2ccnc3ccnn23)C1 (stereo not given)	HEK293 tox inconclusive (no result: hNpr1 antagonist, FLuc inh)
Cc1ccc(C(=O)NCCn2cccc2-c2nc(-c3ccccc3)no2)cc1F	none
N#Cc1cccnc1-c1cccc(C(=O)NCCNC(=O)c2cccc(Cl)c2)c1	HEK293 tox inconclusive, 3T3 cytotox inconclusive (no result: hNpr1 antagonist, FLuc inh)
Cc1ccc(C(=O)NCCn2cccc2-c2nc(-c3ccccc3)no2)cc1	FLuc inh 0.891µM
CS(=O)(=O)N1CCOC(Cn2ccnc2-c2ccc(CO)o2)C1 (stereo not given)	none
O=C(Nc1cccc(C(F)(F)F)c1)O[C@@H]1CO[C@H]2[C@@H]1OC[C@@H]2n1nnnc1SC1CCCC1	hNpr1 antagonist inconclusive, HEK293 tox inconclusive, 3T3 cytotox 40µM
CN1CCN(c2cc(=O)c3ccnc(-c4ccc(CO)cc4)c3o2)CC1	3T3 cytotox inconclusive
CC(=O)N1CC(N2C(=O)c3c(c(C)nn3-c3ccccc3)C2C(C)C)C1 (stereo not given)	none (no result: GPT2 inh, hNpr1 antagonist, FLuc inh)
COc1ccc(NC(=O)c2cccc3c2CCN3C(=O)c2ccc(F)cc2)cc1	none
COCCCNC(=O)c1cccc2c1CCN2C(=O)Nc1cccc(C)c1	hNpr1 antagonist 2µM, HEK293 tox inconclusive, 3T3 cytotox inconclusive, FLuc inh 0.32µM
CN(CCO)c1ccc(C(=O)N2CCC(Oc3cccnc3)CC2)cn1	none
Cn1ccc2c(C(=O)NCc3cccnc3)nc(-c3cncnc3)cc21	3T3 cytotox 44.7µM
Cc1ccc(Cl)cc1NC(=O)N1CCC(n2cnnc2C2CC2)C1 (stereo not given)	HEK293 tox inconclusive
COc1cc(=O)n2c(c1C(=O)Nc1ccc(C#N)cc1)CCCC2	none
CCCCNC(=O)c1cccc2c1CCN2C(=O)Nc1ccc(C)cc1	GPT2 inh inconclusive, hNpr1 antagonist 1.4µM, HEK293 tox inconclusive, 3T3 cytotox inconclusive, FLuc inh inconclusive
Cc1nn(-c2ccccc2)c2c1C(C(C)C)N(C1CN(C(=O)Cc3cccc(Cl)c3)C1)C2=O (stereo not given)	HEK293 tox 25µM, 3T3 cytotox 25µM (no result: GPT2 inh, hNpr1 antagonist, FLuc inh)
Cc1ccc(-c2cc3c(ccn3C)c(C(=O)NCc3cccnc3)n2)cn1	HEK293 tox inconclusive, 3T3 cytotox 35.5µM
O=C(Cc1ccc(F)cc1)NCCNC(=O)c1cccc(-c2ccc(C(F)(F)F)cc2)c1	HEK293 tox 28µM (no result: hNpr1 antagonist, FLuc inh)
CCOc1ccccc1C(=O)N1CCC(Oc2nccnc2N(C)C)C1 (stereo not given)	HEK293 tox inconclusive, FLuc inh 31.6µM
Cc1ccc(C(=O)N(C)C2CCCc3ccccc32)cc1 (stereo not given)	HEK293 tox 79.4µM, 3T3 cytotox inconclusive, FLuc inh 35.5µM
CCC(C)(C)NC(=O)c1ccc(-c2nnc3ccc(NC(=O)C4CC4)cn23)cc1	HEK293 tox inconclusive
CC(=O)N1CCN(C(=O)c2nc3cccnc3n(CC(C)C)c2=O)CC1	none (no result: hNpr1 antagonist, FLuc inh)
CCOc1ccc(C(=O)N2CCC[C@H]2c2nc(-c3ccccc3Cl)no2)cc1	HEK293 tox inconclusive, 3T3 cytotox 20µM, FLuc inh inconclusive
CN1CCCN(S(=O)(=O)c2ccc(C(F)(F)F)cc2)c2ccccc21	GPT2 inh inconclusive, HEK293 tox 39.8µM, 3T3 cytotox inconclusive
COC(=O)[C@@H]1Cc2c([nH]c3ccccc23)[C@H]2C[C@@H](NCCN3CCOCC3)C[C@@H](c3ccc(F)cc3)N21	HEK293 tox 28.2µM, 3T3 cytotox inconclusive
CNC(=O)c1cccc2c1CCN2C(=O)Nc1ccc(F)cc1	hNpr1 antagonist 11.2µM, FLuc inh 0.708µM
CCc1cccc(NC(=O)c2ccc3c(c2)N(CC)C2CCCCCN2C3=O)c1 (stereo not given)	HEK293 tox 31.6µM, 3T3 cytotox inconclusive
O=C(CNC(=O)c1ccc(-c2cccc(C(F)(F)F)c2)cc1)NCc1ccccc1	HEK293 tox inconclusive, 3T3 cytotox inconclusive (no result: hNpr1 antagonist, FLuc inh)
O=C(c1ccc2nnc(-c3ccc(OC(F)(F)F)cc3)n2c1)N1CCOCC1	HEK293 tox inconclusive, 3T3 cytotox inconclusive (no result: hNpr1 antagonist, FLuc inh)
Cc1ccncc1C(=O)N1CC[C@H](n2c(=O)n(C)c3cccnc32)C1	none (no result: hNpr1 antagonist, FLuc inh)
O=C1NC(=NC2CCCCC2)C2(CCN(Cc3ccc(F)cc3)C2)N1c1cccnc1 (stereo not given)	3T3 cytotox 40µM (no result: hNpr1 antagonist, FLuc inh)
O=C(Nc1ccccc1)O[C@@H]1CO[C@H]2[C@@H]1OC[C@@H]2n1nnnc1-c1ccc2c(c1)OCCO2	FLuc inh 45µM
COc1ccc(-c2cc3c(ccn3C)c(C(=O)NCc3cccnc3)n2)cc1	HEK293 tox 112µM, 3T3 cytotox inconclusive, FLuc inh inconclusive
CN(Cc1ccccc1)Cc1cn([C@H]2CO[C@H]3[C@@H]2OC[C@@H]3NCc2ccccc2)nn1	HEK293 tox inconclusive, 3T3 cytotox inconclusive
O=C(CCC(=O)N1CCn2nc(Cc3ccccc3)cc2C1)NC1CCCC1	GPT2 inh inconclusive
CNC(=O)N1CCCN(C)c2ccccc21	none
Fc1ccc(-c2nnc3ccc(Nc4ccc(N5CCOCC5)cc4)nn23)nc1	GPT2 inh inconclusive, HEK293 tox inconclusive, 3T3 cytotox inconclusive
COc1ccc(C(=O)N2CCC3(CC2)N=C(c2ccc(C)cc2)NO3)cc1	HEK293 tox inconclusive, FLuc inh inconclusive
Cc1ccc(-c2nc(C(=O)NCc3ccccc3F)no2)cc1	FLuc inh 22µM
COc1ccc(C(=O)NC(C(=O)NCC(C)C)C2CCN(C(=O)c3ccccc3C)CC2)cc1 (stereo not given)	none
Cc1nn2c(c1-c1ccccc1OCc1ccccc1)N(Cc1ccccc1O)CCC2	hNpr1 antagonist inconclusive, HEK293 tox inconclusive, 3T3 cytotox inconclusive
COc1ccc(CCC(=O)N2CC[C@@H]3COCCN(Cc4ccncc4)[C@@H]3C2)cc1	3T3 cytotox inconclusive, FLuc inh 40µM
Cn1cnc2ccc(-c3ccncc3)nc2c1=O	HEK293 tox inconclusive, 3T3 cytotox 79µM
COC(=O)C1=C(C)N=C2SC=C(CC(=O)N(C)Cc3ccco3)N2C1c1cccc(Cl)c1 (stereo not given)	hNpr1 antagonist inconclusive, HEK293 tox 25.1µM, 3T3 cytotox inconclusive
